The campaign covered roughly 220,000 compounds. About 240 (0.11%) were called active.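 The calls were made as follows: active = inhibition of 50% or more in the single-dose primary screen; inactive = inhibition below 50%.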 Only a selection was taken, and actives are over-represented in it overall.
These compounds were tested on hexokinase 1 [Trypanosoma brucei] (assay: Trypanosoma brucei hexokinase 1 inhibitors, primary screen, biochemical, G6PDH-coupled NADH absorbance, MLSCN library (AID 1430)). Details: recombinant TbHK1, G6PDH-coupled NADH A340; at 10 µM; stronger effect = higher value.

inhibition, inactive:
CC(C)(C)c1ccc(C(=O)NCc2nnc(SCC(=O)N3CCCc4ccccc43)n2-c2ccccc2)cc1 -3.07%
CCc1ccc(NC2Nc3cc(C)nn3S2)cc1 (stereo not given) -2.97%
CCC(C)Cn1c(O)cc2nn(-c3nc4ccccc4s3)c(=O)c-2c1C (stereo not given) -9.68%
NC(=O)c1ccccc1N=Cc1ccc2ccccc2c1 27.1%
CC1(C)CC(=O)C=C(NCCN2CCNCC2)C1 -12.2%
CCOC(=O)N1CCC(C(N)=O)CC1 4.5%
CCN(C(=O)CN1CCN(Cc2ccccc2)CC1)c1c(N)n(Cc2ccccc2)c(=O)[nH]c1=O 4.79%
CC(=O)O[C@]1(C(C)=O)CC[C@H]2[C@@H]3C=C(C)C4=CC(=O)CC[C@]4(C)[C@H]3CC[C@@]21C -3.98%
COC(=O)c1ccc(/C=N/OCC(=O)Nc2cc(F)ccc2F)cc1 -4.64%
Cc1cccc(NC(=S)N2CCC(O)CC2)c1C 5.41%
Cc1[nH]n(C)c(=O)c1N=Nc1ccc(S(C)(=O)=O)cc1 -42.5%
O=C(CN1C(=O)C2C3C=CC(C3)C2C1=O)NCC1COc2ccccc2O1 (stereo not given) -4.57%
O=C(NCCN1CCOCC1)c1cc(Sc2cccc(Cl)c2)nc2ccccc12 -12.6%
OCCCNC(c1ccccc1)c1ccc(O)cc1 (stereo not given) 0.734%
Cc1ccc(-c2csc(NC(=O)c3cnccn3)n2)cc1C -12.7%
Cc1cc(C)n2nc(C(=O)N(C)C(c3ccccc3)c3ccccc3)nc2n1 1.27%
CCNC(=O)CC1C(=O)N(c2ccc(F)cc2)C(=O)N1Cc1cccs1 (stereo not given) -6.58%
Cn1cc(/C=C/C(=O)N2CCCC(C(=O)c3ccc(C(F)(F)F)cc3)C2)cn1 (stereo not given) -9.79%
CCOC(=O)C1CCN(C(=O)C2(NC(=O)Nc3cccc(F)c3)CCCCC2)CC1 -1.28%
O=C(COC(=O)[C@H](Cc1ccccc1)NC(=O)c1cccs1)Nc1cc(F)ccc1F 6.99%
Cc1cc(C)c2nc(SCC(=O)N(C)C3CCS(=O)(=O)C3)cc(C)c2c1 (stereo not given) -5.97%
COC(=O)CN1C(=O)N/C(=C/c2ccc(OC)c(C)c2OC)C1=O -28.4%
Cc1ccc(C)c(Cn2nnc3c(=O)[nH]c(C(=O)Nc4ccc(F)cc4)nc32)c1 1.66%
CCOC(=O)C1(c2ccccc2)NC(c2ccc(N(C)C)cc2)C2C(=O)N(C)C(=O)C21 (stereo not given) -3.65%
COCCCNc1nc2c(-c3cccc(C(F)(F)F)c3)nnn2c2ccccc12 -3.92%
CCOc1ccccc1C(=O)NC1CC2CCCC(C1)N2Cc1ccccc1 (stereo not given) 3.91%
CC(=O)Nc1ccc(S(=O)(=O)N(CCc2ccccc2)CC(=O)N/N=C/c2ccc(C(=O)O)cc2)cc1 -12.9%
Cc1ccc(Oc2nc(-c3ccccn3)nc3ccccc23)cc1 -12.7%
Cc1ccc(N(C(=O)Cc2cccs2)C(C(=O)NCC2CCCO2)c2ccncc2)cc1 (stereo not given) -7.37%
Cc1ccc(-n2c(C)cc(C(=O)CSc3nnc4ccccn34)c2C)cc1 -7.8%
COc1ccc(CCNC(=O)CN(c2ccccc2)S(C)(=O)=O)cc1 2.74%
O=C(Cn1c(N2CCN(C/C=C/c3ccccc3)CC2)nc2ccccc21)c1ccccc1 -2.21%
O=C(O)COc1ccc(/C=N/O)cc1Br 6.57%
O=C(O)c1cccnc1NC1CCCC1 -18.1%
COc1ccc(CC(=O)NCc2nnc(SCC(=O)Nc3nccs3)n2C)cc1 -2.5%
O=C(NN=C1CCC(=NNC(=O)c2cccnc2)CC1)c1cccnc1 -1.3%
COc1cc(CN(C)Cc2nc3cc(C(F)(F)F)ccc3c(=O)[nH]2)ccc1OC(F)F 1.94%
CC1CCN(S(=O)(=O)c2ccc(S(=O)(=O)NCc3cccnc3)cc2)CC1 0.223%
CCOc1cnc(-c2c(-c3ccccc3Cl)noc2C)o1 -3.33%
Cc1ccc(SC(=O)COc2ccc(C)c(C)c2)cc1 7.35%
COC(=O)c1cccc([N+](=O)[O-])c1CS(=O)(=O)c1ccc(C)cc1 -5.68%
CCOC(=O)/C(=N\Nc1ccccc1Cl)N(C)C1CCS(=O)(=O)C1 (stereo not given) -29.3%
O=C(O)c1ccc(N=NN2CCOCC2)cc1 11.7%
O=C(OCC(=O)N1CCOCC1)c1ccc(N2CCOCC2)c([N+](=O)[O-])c1 -6.48%
CSc1ccccc1NC(=O)Cc1ccc(Br)cc1 32.7%
O=C(/C=C/c1ccccc1)Oc1coc(CSc2ncccn2)cc1=O -1.22%
CCOC(=O)c1ccc(NNC(C)=O)c([N+](=O)[O-])c1 -2.98%
COC(=O)C(C(=O)Nc1cccc(C)n1)C1CCCCCC1 (stereo not given) 5.11%
COc1ccccc1NC(=O)C1CCCN(c2cc(C)nc3ncnn23)C1 (stereo not given) -1.1%
CC(=O)c1ccc(S(=O)(=O)Nc2ccc(C(=O)NCC(c3ccccc3)N(C)C)cc2)cc1 (stereo not given) -5.8%
Cc1ccc(S(=O)(=O)N(C)C)cc1NC(=O)/C=C/c1cccs1 5.08%
O=C(CSc1nnc2ccc(-c3ccncc3)nn12)N1CCCCC1 -7.7%
CC/C(=N\NC(=S)NC(C)C)c1ccc(OC(F)F)cc1 10.1%
Cc1csc(=Nc2ccccc2)n1CCO -4.03%
CCc1cccc2c3c([nH]c12)C(CC)(CC(=O)O)OCC3 (stereo not given) -3.41%
Cc1cc2nc(SCCN3CCOCC3)[nH]c2cc1C 2.94%
CCN(/N=C/c1ccc(N(C)C)cc1)c1nc2ccccc2[nH]1 -4.95%
CC(=O)NC(Cc1ccc(F)c(F)c1)C(=O)NC1CCN(c2nnnn2-c2ccccc2)CC1 (stereo not given) -4.26%
Cc1ccc(SC(C)C(=O)NCc2ccc(F)cc2)cc1 (stereo not given) 4.64%
O=C(Nc1ccccc1)c1cc2ccccc2[nH]1 -8.21%
C=CCn1c(COc2ccc(F)cc2)nnc1SCC(=O)Nc1cccc(S(N)(=O)=O)c1 -3.84%
O=S(=O)(NC1CCCCC1)c1ccc(F)c2ccccc12 2.7%
Cc1cccc(-n2c(Cc3cc(=O)[nH]c(=O)[nH]3)nnc2SC(C)C)c1 -4.19%
O=C(c1ccc(N2CCOCC2)c([N+](=O)[O-])c1)N1CCN(S(=O)(=O)c2cccs2)CC1 -0.582%
N#Cc1c(N)nc2c(c1N)CC(C(F)(F)F)O2 (stereo not given) 4.59%
COc1ccc(OCC(O)CNC(=O)Nc2ccc(Cl)cc2)cc1 (stereo not given) 2.73%
Nc1nnnn1/N=C/c1cc([N+](=O)[O-])ccc1O -31.3%
O=S(=O)(Nc1ccc2cn[nH]c2c1)c1ccccc1 -2.67%
Cc1ccc(C2=N/C(=C\c3ccc(OS(=O)(=O)c4ccc(C)cc4)cc3)C(=O)O2)cc1 2.44%
COC(=O)Nc1ccc(S(=O)(=O)N2CCN(CCN3C(=O)C4C5C=CC(C5)C4C3=O)CC2)cc1 (stereo not given) 1%
COc1cccc(/C=N/Nc2cc(C)nc(-c3ccccc3O)n2)c1O -40%
O=C(Nc1cccc2c1N(C(=O)c1ccco1)CCC2)c1ccco1 -6.72%
COc1ccc(C(=O)NC2(C(F)(F)F)NC(=O)N(CCCc3ccccc3)C2=O)c(OC)c1OC (stereo not given) -4.23%
CCN(CC(=O)Nc1ccc(Cl)c(S(=O)(=O)N(C)C)c1)Cc1nc2ccccc2c(=O)[nH]1 -2.75%
CSc1nnnn1-c1c(C)cc(C)cc1C -0.934%
O=C(CCN1C(=O)C2C3C=CC(C3)C2C1=O)Nc1ccccc1F (stereo not given) -3.82%
CCCN1CNC(=S)N(CCc2ccccc2)C1 -4.25%
O=C(COC(=O)/C=C/c1cn(-c2ccccc2)nc1-c1cccnc1)Nc1ccc(Cl)cc1Cl -3.93%
Cc1ccccc1C(=O)NNC(=O)CN1C(=O)c2ccccc2C1=O 0.726%
O=c1c(-c2ccccc2)cnc2n1CCS2 -3.12%
O=C(c1ccc2ccccc2n1)N1CCN(c2ccccc2Cl)CC1 -6.88%
O=C(Nc1ccc(S(=O)(=O)N2CCOCC2)cc1)c1ccc2ncsc2c1 -11%
O=C(NC(=S)Nc1cc(C(F)(F)F)ccc1N1CCOCC1)c1ccc(-c2cccc(Cl)c2)o1 -33.5%
CC1(C)CC(=O)C=C(NCCCN2CCCC2=O)C1 0.498%
Cc1cccc(C)c1NC(=O)C(c1ccccc1)N1CC(=O)Nc2ccccc21 (stereo not given) 3.26%
CCOC(=O)C1CCN(CCC(=O)Nc2cccc(C)c2)CC1 -3.14%
Cc1nnsc1S(=O)(=O)Cc1ccccc1Cl 5.71%
O=C(NCCc1ccccc1)C1CCC(Cn2c(=O)c3ccccc3n(Cc3cccnc3)c2=O)CC1 (stereo not given) -9.56%

inhibition, active:
CC1(C)CC(=O)C=C(NCCCNC2CCCCC2)C1 58.6%
O=C(CN1C(=O)C2C3C=CC(C3)C2C1=O)NCCc1ccccc1Cl (stereo not given) 57.8%
